# AmpC detergent – inhibitors of E. coli AmpC beta-lactamase with detergent | P00811 | AmpC hydrolysis of nitrocefin, absorbance 480 nm, 0.01% Triton | Potency, µM (doses to about 114 µM), for inactives: at the highest dose activity change, negative = inhibition, hits mostly inhibitors | actives 0.041% (n = 370,000) | AID 485294;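 also: potency is read from the fitted curve at half-maximal effect; 0% = no-compound wells and -100% = no-enzyme wells; nearly all actives have a fitted effect of over 25% in size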
# Target sequence (P00811 whole entry, looked up): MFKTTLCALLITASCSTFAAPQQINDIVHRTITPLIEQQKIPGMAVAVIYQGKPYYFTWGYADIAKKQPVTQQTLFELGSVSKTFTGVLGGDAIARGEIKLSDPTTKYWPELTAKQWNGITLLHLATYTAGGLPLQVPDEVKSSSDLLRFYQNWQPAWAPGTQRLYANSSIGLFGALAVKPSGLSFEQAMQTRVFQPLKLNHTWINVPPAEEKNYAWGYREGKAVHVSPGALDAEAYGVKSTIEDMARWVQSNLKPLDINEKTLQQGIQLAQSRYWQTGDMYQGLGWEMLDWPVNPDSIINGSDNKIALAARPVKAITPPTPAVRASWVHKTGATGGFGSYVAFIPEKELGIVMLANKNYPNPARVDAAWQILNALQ
#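 AmpC (5.3 nM in the dispensed reagent) in 20 mM phosphate pH 7.0 with 0.01% (detergent screen) or 0.0001% Triton X-100 was preincubated with compounds for 15 min at room temperature. Nitrocefin was then added from an 800 uM solution, and hydrolysis was followed at 480 nm.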
# AmpC inh no detg – AmpC beta-lactamase inhibition without detergent. P00811. AmpC nitrocefin hydrolysis, absorbance 480 nm, 0.0001% Triton. Potency, µM (doses to about 57.1 µM), for inactives: at the top dose activity change, negative = inhibition, actives largely listed as inhibitors. actives 0.52% (n = 330,000). AID 485341;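 also: potency is read from the fitted curve at half-maximal effect; plate controls were no compound for no effect and no enzyme for full effect; nearly all actives have a fitted effect of over 20% in size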
#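 20 mM phosphate pH 7.0 + 0.01% (detergent screen) or 0.0001% Triton X-100; 5.3 nM AmpC reagent; cpd preinc 15 min RT; nitrocefin (800 uM stock) to start; A480 q20 s × 4 min; Activity was normalised to no-enzyme and no-compound control wells.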
# Shiga inhibitor – inhibitors of Shiga toxin in Vero cells; Vero cells, Shiga toxin protein synthesis inhibition reporter; inhibition, % at 38.7 µM; actives 9.2% (n = 290,000); AID 2315; in the data active = inhibition mostly above about 28%, no sharp cut-off; inactive = mostly below about 43%; also: 0% is about no effect
# NS1 inh – blocks influenza NS1 protein function. Potency, µM (top dose mostly 46.1 µM), inactives show top-dose activity, positive = more growth. actives 0.4% (n = 270,000); calls by dose curve; also: potency is read from the fitted curve at half-maximal effect; actives are rising curves; nearly all actives have a fitted effect of over 50% in size
#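 S. cerevisiae expressing influenza A NS1, grown in glucose, washed, then diluted 1:100 into pH 6.0 -URA galactose medium with 23 nl compound. Growth recovery read as OD600; NS1-free strain serves as control.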
# Cycloheximide cs – counter-screen hit for Shiga toxin inhibitors, cycloheximide; actives 12% (n = 300,000); max response, %; cell reporter, cycloheximide protein synthesis inhibition counterscreen; in the data active = max response mostly above about 13%, no sharp cut-off; inactive = mostly below about 14%; also: read at 38.3 µM for the half of the compounds with a filed dose; 0% is about no effect
# The depositor's hits bear a star; ? = inconclusive; · = not tested or not shown; [ ] = dose if it differs, or a comment. The full list was thinned out, with hits kept by preference. Unless noted, calls follow the shape of the dose curve; as a rule, active = well fitted curve in the direction sought with a large enough effect; inconclusive = small, poorly fitted or top-dose-only effect, or another doubt; inactive = no such curve, though single readings can be large; an effect the other way counts as inactive or inconclusive.
SMILES,AmpC detergent,AmpC inh no detg,Shiga inhibitor,NS1 inh,Cycloheximide cs
S=c1[nH]nc(Nc2cccc3ccccc23)s1,-5.6%,28.2µM*,-3.5,4.7%,-1.9
COc1cccc(/C=N/NC(=O)CC(C)O)c1OC/C=C/c1ccccc1 (stereo unspecified),?,47.0%,22.5,-42.9%,4.3
O=C(Nc1ccc2c(c1)nc1n2CCOC1)C1CCCCC1,-1.8%,-10.3%,80.9*,-4.1%,28.9*
COc1cc(SC)ccc1C(=O)Nc1ncc(Cl)cc1Cl,1.2%,-23.4%,79.3*,·,34.6*
Fc1ccc(CCNCc2ccccc2Cl)cc1,0.4%,-15.2%,24.1,1.5%,22.0*
Cc1ccc(-c2ccc(=O)[nH]n2)cc1,?,-6.9%,-3.3,2.4%,-0.9
O=C(COC(=O)C(O)c1ccccc1)c1ccc2c(c1)OCCO2 (stereo unspecified),-0.4%,-14.2%,102.7*,9.4%,32.0*
Cn1ccnc1SCC(=O)Nc1cccc(Br)c1,-0.4%,·,·,·,·
O=[N+]([O-])c1ccc(O)c(C=Nc2cccc3ccccc23)c1,4.0%,-41.0%,-3.2,-92.1%,-2.7
CCOC(=O)c1sc2nc3c(cc2c1N)COC(C(C)C)C3 (stereo unspecified),0.1%,-6.9%,157.5*,1.3%,56.9*
Cc1cc2ccccn2c1C(=O)c1ccccc1Br,-1.7%,-26.4%,-7.8,-42.2%,6.2
CC1CCc2sc3ncnc(N4CCN(CCO)CC4)c3c2C1 (stereo unspecified),?,73.8%,·,-6.5%,-5.9
O=C(CSCC(=O)N1CCOCC1)Nc1nc(-c2ccccc2)cs1,5.4%,-1.8%,84.2*,-9.2%,34.6*
CN(C)c1ccc(CN(Cc2ccco2)C(=O)COc2ccc(F)cc2)cc1,-10.7%,·,·,·,·
CCOC(=O)CSc1nc(N)c(C#N)cc1C#N,?,-16.2%,41.9*,3.1%,22.9
Cc1ccn2c(C(=O)CSc3ccc(Cl)cc3)c(C)nc2c1,-3.9%,0.316µM*,-2.7,2.8%,-1.3
CC(C)(C)OC(=O)CNC(=O)c1nc[nH]c1C(=O)NCC(=O)OC(C)(C)C,-0.6%,44.3%,-5.7,-2.9%,0.9
CC(C)(C)c1cc(NCc2ccccn2)n2ncc(-c3ccc(Cl)cc3)c2n1,-10.0%,-12.6%,24.0,1.3%,1.3
Cc1ccc(C2(C)NC(=O)N(CC(=O)c3ccc(Cl)s3)C2=O)cc1 (stereo unspecified),-9.2%,28.2µM*,5.6,9.5%,-2.7
Cc1ccc(C2Nc3ccccc3-c3nc4ccccc4n32)o1 (stereo unspecified),-3.4%,-23.0%,66.8*,-93.5%,53.7*
CCOC(=O)c1c(C)oc2c1c(C(c1cccnc1)N1CCOCC1)c(O)c1ccccc12 (stereo unspecified),-2.4%,97.7%,123.1*,-6.1%,49.4*
CCOC(=O)c1cc(NC(=O)c2ccc(OC)cc2)c(=O)n2c1oc1ccc(Cl)cc12,24.2%,·,·,·,·
COc1ccc(NC(=S)N/N=C/c2cccn2Cc2ccccc2F)cc1,11.1%,-32.5%,-13.8,·,-5.3
CCC(=O)N1CCc2cc(CNC(=O)Cc3ccc(OC)c(OC)c3)ccc21,6.5%,·,·,·,·
Cc1cccc(NC(=O)c2c(O)c3ccccc3n(C)c2=O)c1,-10.1%,-16.5%,·,11.6%,24.9*
SMILES,AmpC detergent,AmpC inh no detg,Shiga inhibitor,NS1 inh,Cycloheximide cs
O=C(O)c1ccccc1C(=O)Nc1cc2c(cc1Br)-c1ccccc1C2=O,·,·,·,-2.9%,·
CCOc1cc(C(=S)N2CCCC2)ccc1OCC(=O)Nc1c(C)cc(C)cc1C,?,-4.2%,-4.3,10.9%,-2.6
COc1ccccc1N1CCN(C(=O)c2cn(C)c3ccc(S(=O)(=O)N(C)C4CCCCC4)cc3c2=O)CC1,2.5%,·,·,·,·
COc1cc2c(cc1NC(=S)Nc1ccccc1C)oc1ccccc12,-3.1%,-37.6%,90.5*,-1.5%,33.4*
Cc1ccc(-c2cn3c(=O)cc(C)[nH]c3n2)cc1,-10.1%,-10.0%,48.8,24.0%,26.1*
CCOc1ccc(-c2nc(CCl)cs2)cc1OC,-2.5%,-15.3%[2.29 µM],40.5,-3.5%,16.9*
CCc1ccc(-n2nc(CO)c(C(=O)NCc3ccccn3)n2)cc1,15.8%,·,·,·,·
COc1ccccc1NC(=O)c1ccc2[nH]c(C)c(C)c2c1,0.8%,-24.7%,127.6*,-3.3%,39.5*
O=C(NCc1cccnc1)Nc1ccc([N+](=O)[O-])cc1,-11.1%,-13.4%,2.3,12.7%,11.1
COc1ccc(-c2cn3c(n2)sc2cc(C(=O)NCc4cccc(F)c4)ccc23)cc1,21.8%,·,·,·,·
CC(C)OC(=O)NCCOC(=O)Nc1ccc(Cl)cc1,-5.0%,-12.4%,23.6,-4.2%,5.3
Oc1ccc(Cl)cc1N=Cc1sc2ccccc2c1Cl,?,-57.6%,60.5*,·,41.4*
CCCOC(=O)c1ccc(NC(=O)c2c(Cl)ccc(Cl)c2OC)cc1,-6.9%,28.2µM*,-3.3,-22.3%,-1.6
CCOc1ccc(C(=O)Nc2ccc(-c3nnc4n3CCCCC4)cc2)cc1OCC,20.4%,·,·,·,·
CC(C)C(=O)Nc1ccc(NC(=O)c2cc3ccccc3o2)cc1,-2.6%,-20.0%,61.8*,2.8%,19.2*
CC/C(=N\NC(=O)c1c[nH]c2ccccc12)c1cccs1,?,-38.7%,61.4*,?,61.7*
O=C(CNC(=O)C1CCCC1)Nc1ccccc1Br,-0.4%,-15.0%,·,·,·
CCOC(=O)c1sc(SCC(=O)Nc2ccc(N(C)C)cc2)nc1N,-5.9%,80.7%,-13.7,-8.5%,2.5
Cc1ccc(-c2nn(-c3ccccc3)cc2C(=O)NCC(c2cccs2)N2CCOCC2)cc1 (stereo unspecified),-14.6%,46.7%,·,·,·
Cc1noc(/C=C/c2ccco2)c1S(=O)(=O)N1CCC(C(=O)Nc2ccc(F)cc2F)CC1,3.3%,·,·,·,·
O=[N+]([O-])c1ccccc1/C=N/Nc1nccnc1Cl,-3.9%,-17.2%,124.0*,-7.8%,49.5*
C/C(CC(=O)Nc1ccc(Cl)cc1C(F)(F)F)=N\NC(=O)c1ccccn1,1.1%,84.6%,75.8*,10.3%,40.8*
CCC(=O)Nc1cc(C)c(NC(=O)c2ccco2)cn1,0.3%,-15.5%,6.8,1.8%,6.7
COc1ccc(C(=O)c2sc3nc(C)cc(-c4cccs4)c3c2N)cc1OC,-3.1%,68.9%,-18.2,26.3%,-3.1
COc1ccc(CCNC(=O)CSc2nc3[nH]ncc3c(=O)n2-c2ccc(C)c(Cl)c2)cc1OC,3.8%,207.6%,96.4*,·,40.7*
SMILES,AmpC detergent,AmpC inh no detg,Shiga inhibitor,NS1 inh,Cycloheximide cs
CC[C@@]1(C(=O)OC)N[C@H](CN(C)S(=O)(=O)c2ccc(C(F)(F)F)cc2)[C@@H]2C(=O)N(C)C(=O)[C@@H]21,·,38.8%,·,·,·
O=C(CSC1=NCCS1)Nc1nc2ccccc2s1,?,-34.4%,81.2*,-4.4%,28.2*
c1ccc2c(c1)oc1c(Nc3ccc4c(c3)OCO4)ncnc12,-2.2%,-21.2%,100.3*,0.0%,45.3*
O=C(NCc1ccco1)C1CCN(c2nnc(-n3cccc3)s2)CC1,3.9%,0.794µM*,16.3,-16.6%,15.6*
Cn1cc([N+](=O)[O-])c(C(=O)Nc2cc(Oc3cccnc3)cc([N+](=O)[O-])c2)n1,?,-9.8%,-34.0,18.0%,-6.7
COc1cccc(CNC(=O)CCC2CCCN(C(=O)c3ccoc3)C2)c1 (stereo unspecified),3.7%,-8.2%,-1.3,2.5%,-3.3

# Source: PubChem
